# About 5,700 (36%) of roughly 16,000 compounds were called active. Not shown: some 24% with an inconclusive outcome. Calls follow the shape of the dose curve; as a rule, active = well fitted curve in the direction sought with a large enough effect; inconclusive = small, poorly fitted or top-dose-only effect, or effect the other way; inactive = no such curve, though single readings can be large or run the other way. Some of the results follow.
# Target: Cytochrome P450 1A2 (Homo sapiens) (UniProt P05177)
# Experiment: Cytochrome panel assay with activity outcomes
# Details: recombinant CYP, pro-luciferin dealkylation, luminescence, p450-cyp1a2; series mostly up to 57.1 µM; activity, negative = inhibition: at the top concentration
# % is scaled to controls: 0 for no effect and ±100 for the full control effect.
# Cytochrome P450 1A2 (Homo sapiens), sequence (P05177 whole entry, looked up): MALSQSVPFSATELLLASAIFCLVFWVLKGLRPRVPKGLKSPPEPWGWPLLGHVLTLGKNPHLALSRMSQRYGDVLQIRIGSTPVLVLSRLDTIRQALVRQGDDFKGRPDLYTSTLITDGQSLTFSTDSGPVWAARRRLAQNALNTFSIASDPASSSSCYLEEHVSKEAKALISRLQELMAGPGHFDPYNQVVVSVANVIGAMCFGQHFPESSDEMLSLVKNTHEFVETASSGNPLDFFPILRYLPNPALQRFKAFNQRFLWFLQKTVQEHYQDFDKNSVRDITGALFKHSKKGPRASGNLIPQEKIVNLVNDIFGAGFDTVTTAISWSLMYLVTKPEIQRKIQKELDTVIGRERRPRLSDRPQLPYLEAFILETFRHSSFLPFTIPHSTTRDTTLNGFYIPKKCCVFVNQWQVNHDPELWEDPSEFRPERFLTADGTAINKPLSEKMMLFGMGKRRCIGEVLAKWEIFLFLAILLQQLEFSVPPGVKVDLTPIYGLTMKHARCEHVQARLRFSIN
SMILES,"activity, negative = inhibition",AC50
COc1ccc(Oc2ncc3nc(C)c(=O)n(-c4ccc(OC)cc4)c3n2)cc1,–,15.8 µM (active)
O=C(OCc1nnc(-c2ccccc2)o1)c1ccc2c(c1)OCCO2,–,2.51 µM (active)
Cc1ccc(COc2ccc(Br)cc2/C=N/O)cc1,–,1.58 µM (active)
Cc1ccc(CCN2CC(C(=O)NC3CCCC3)CC2=O)cc1 (stereo not given),-27.7% (inactive),–
COc1ccc(N2C(=O)CC(S/C(N)=N/N=C(\C)c3cccs3)C2=O)cc1 (stereo not given),–,2.51 µM (active)
Cc1cccc(OCCCCCn2ccnc2)c1,–,0.282 µM (active)
O=C(O)/C=C\c1cnc[nH]1,-4.95% (inactive),–
Cn1c(=O)n2n(c1=O)[C@H]1[C@H](O)[C@H]3O[C@@H]3/C(=N/OC[C@@H](O)COCc3ccco3)[C@@H]1CC2,2.55% [at 11.4 µM] (inactive),–
CC(=O)NC1(c2cccc(F)c2)CCN(CC(=O)NC2CCCCC2)CC1,-13.1% (inactive),–
Cc1ccc(NC(=O)CCC(=O)NNC(=O)c2cccs2)c(C)c1,-14.3% (inactive),–
CC(C)c1ccc(N(C(=O)C(F)(F)F)C(C(=O)NC2CCCCC2)c2ccncc2)cc1 (stereo not given),-19.1% (inactive),–
Nc1ccc(S(=O)(=O)NCCS(=O)(=O)O)cc1,-3.14% [at 2.29 µM] (inactive),–
Cc1ccc(/C=C/C(=O)N2CC(C)CC(C)C2)o1 (stereo not given),–,8.91 µM (active)
O=C(N/N=C/c1ccccn1)c1ccc(Br)o1,–,6.31 µM (active)
Cc1ccc(C(C(=O)NC2CCCCC2)N2CCN(C(=O)c3ccco3)CC2)cc1 (stereo not given),16.9% (inactive),–
O=c1ccc2c(OCCCCc3ccccc3)c3ccoc3cc2o1,–,0.501 µM (active)
CCN(CC)CCNC(=O)c1ccc(NC(C)=O)cc1,-7.76% (inactive),–
CNC(=S)N1CCN(c2ccccc2OC)CC1,–,7.08 µM (active)
Cc1ccc(C)c(NC(=O)c2ncn[nH]2)c1,–,15.8 µM (active)
COc1ccc(-c2cc(C(=O)NCc3cccnc3)no2)cc1OC,–,20 µM (active)
CCOC(=O)COc1ccc(/C=C/[N+](=O)[O-])c(OCC(=O)OCC)c1,–,3.16 µM (active)
Cc1ccc(N(C(=O)Cn2nnc(-c3ccc(F)cc3)n2)C(CC(C)C)C(=O)NCC2CCCO2)cc1 (stereo not given),-2.51% (inactive),–
CCCC12CN3CC(CCC)(CN(C1)C3C(O)C(O)C(O)CO)C2=O (stereo not given),–,inactive
Cc1cccc(NC(=S)N(CCc2nc3cc(C)c(C)cc3[nH]2)Cc2cccnc2)c1,–,14.1 µM (active)

SMILES,"activity, negative = inhibition",AC50
COc1ccc(C2C(=O)N(CCc3ccccc3)CC(=O)N2C2CCCC2)cc1 (stereo not given),-22.8% (inactive),–
CC(Cc1ccccc1)C(=O)NCc1ccccn1 (stereo not given),–,15.8 µM (active)
COc1ccccc1/C=C/C(=O)c1ccc(Cl)cc1,–,3.55 µM (active)
C=CC[C@@H]1C=C[C@@H](O/N=C\C[C@@H]2C=C[C@H](OC(C)=O)[C@H](COC(C)=O)O2)[C@@H](CO)O1,-8.91% [at 11.4 µM] (inactive),–
O=C(O)CCSCc1ccccc1,-20.7% [at 11.4 µM] (inactive),–
CC(C)c1ccc(/C=C2\C=C(c3ccc4ccccc4c3)OC2=O)cc1,-24.7% [at 2.29 µM] (inactive),–
CCSc1ccc2c(c1)N(CCCN1CCN(C)CC1)c1ccccc1S2,–,0.316 µM (active)
CC(C)(C)C(=O)NC(=S)NCCc1ccccc1,–,7.08 µM (active)
CO[C@@H](NC(N)=O)C(=O)O,-6.36% [at 2.29 µM] (inactive),–
C[C@@H]1CCN=C(N)S1,2.78% (inactive),–
O=C1C=C(Nc2nc(C(=O)O)cc(=O)[nH]2)c2ccccc2C1=O,-15.8% [at 2.29 µM] (inactive),–
COc1cc(CNCCc2c[nH]c3ccccc23)ccc1OCc1ccccc1F,–,25.1 µM (active)
O=C(Cc1ccc(Cl)cc1)Nc1cccc(-c2nnc(-c3ccco3)o2)c1,-2.23% (inactive),–
CCCCCC(=O)N1CC2(CC(c3cccc(NC(=O)c4ccccc4)c3)=NO2)C[C@@H]1C(N)=O (stereo not given in full),-22.2% (inactive),–
Nc1c(N=Nc2cccc(Cl)c2)c(=O)[nH]n1-c1ccccc1,–,2 µM (active)
COc1cccc(-c2cc(C(=O)N/N=C/c3ccc(OC)c(COC(C)=O)c3)c3ccccc3n2)c1,-28.3% (inactive),–
CNc1nc(C)cc(C)c1S(=O)(=O)c1ccc(C)cc1,-25.7% (inactive),–
COc1ccc(-n2c(=O)c(-c3cccs3)nc3cnc(OC)nc32)cc1,–,5.01 µM (active)
CC(C)c1ccc(C(=O)CC2(O)C(=O)N(CN3CCOCC3)c3ccccc32)cc1 (stereo not given),-15.9% (inactive),–
CCc1noc(N)c1C(=O)Nc1ccc(F)c(Cl)c1,–,4.47 µM (active)
CCNc1ncc2nc(-c3cccs3)c(=O)n(CCC#N)c2n1,–,3.16 µM (active)
O=C(Nc1cccc(F)c1)N1CC[C@@]2(CCCN(C(=O)c3cnccn3)C2)C1,-11.2% (inactive),–
CN1CCCC2(CCN(C(=O)c3cnccn3)CC2)C1,-12.3% (inactive),–
Cc1cc(C)nc(Nc2n[nH]c(-c3cccc4ccccc34)n2)n1,–,4.47 µM (active)

SMILES,"activity, negative = inhibition",AC50
Cc1ccc(C(=O)NC(=S)NCC2CCCO2)cc1 (stereo not given),–,7.08 µM (active)
COc1ccccc1CNc1nc(-c2ccccc2CN(C)C)nc2ccccc12,–,0.794 µM (active)
Cc1ccc(C(=O)NC(=S)Nc2cc(-c3nc4ccccc4s3)ccc2C)cc1,-18.7% (inactive),–
Nc1nonc1-c1noc(CCCN2C(=O)c3ccccc3C2=O)n1,–,14.1 µM (active)
OCCN(CO)CO,-9.46% [at 11.4 µM] (inactive),–
CN(C)CCNC(=O)Cn1nc(-c2ccc(Cl)cc2)ccc1=O,18.6% (inactive),–
CCOC(=O)c1sc(C)c(C(=O)NCC(C)(C)CN(C)C)c1N,-3.26% (inactive),–
COc1ccc(O)c(/C=N/NC(=O)CSc2nnc(C)n2-c2ccccc2)c1,-4.22% (inactive),–
Cn1c(=O)c2[nH]c(CCCc3ccc([N+](=O)[O-])cc3)nc2n(C)c1=O,-18.9% [at 11.4 µM] (inactive),–
COC(=O)c1cc(OC)c(OC)cc1NC(=O)CSc1ccc(C)cc1,–,1.78 µM (active)
C/C(CCC(=O)OC[C@@H]1O[C@H](C#Cc2ccccc2)C=C[C@@H]1Oc1ccc(C)cc1)=N/O[C@@H](C)c1cc(-c2c(C)cc(C)cc2C)no1,-4.43% [at 11.4 µM] (inactive),–
CC(=O)OC[C@H]1O[C@@H](O/N=C2/[C@H]3O[C@@H]3[C@@H](O)[C@H]3[C@H]2CCn2c(=O)n(-c4ccccc4)c(=O)n23)[C@H](OC(C)=O)[C@@H](OC(C)=O)[C@@H]1OC(C)=O,1.98% [at 11.4 µM] (inactive),–
Cc1cc2[nH]c(=O)c3ccccc3n2n1,–,1.26 µM (active)
COc1ccc(NC(=O)N2CCCC3(CCN(C(=O)c4cccc(F)c4)CC3)C2)cc1,–,inactive
CS(=O)(=O)Nc1ccc(S(=O)(=O)N2CCOCC2)cc1,20% (inactive),–
Cc1ccc(SCc2ccc(C(=O)NCc3ccncc3)cc2)cc1,–,0.355 µM (active)
COc1ccc(/C=N\NC(=O)C2C(=O)NCC2c2ccccc2)cc1O (stereo not given),-28.2% (inactive),–
CCCCOc1ccc(C(=O)CCN2CCCCC2)cc1,–,3.16 µM (active)
N=C(N)N1CCc2ccccc2C1,-6.45% [at 25.6 µM] (inactive),–
COc1ccc(-n2ccnc2SCC(=O)Nc2ccccc2)cc1,–,12.6 µM (active)
Cc1ccc(NC(=S)NC2CCCC2)cc1,–,15.8 µM (active)
CCCSc1nc(SCC(=O)NCc2ccccc2)c2c3c(sc2n1)COC(C)(CC)C3 (stereo not given),-24.1% (inactive),–
O=C(N/N=C/c1ccc([N+](=O)[O-])o1)c1cc(-c2ccncc2)nc2ccccc12,–,15.8 µM (active)
NS(=O)(=O)c1ccc(N=C2C(=O)Nc3ccccc32)cc1,-12.7% [at 2.29 µM] (inactive),–

SMILES,"activity, negative = inhibition",AC50
CCCn1nc2cc(C(=O)NCc3ccccc3OC)ccc2c1OCC,-23.4% (inactive),–
CCc1c2c(nc3ccc(OC)cc13)COC2,–,0.794 µM (active)
CC[C@H]1C2=C3C(CC[C@H]4C(OCc5ccc(F)cc5C(F)(F)F)OC[C@](C)([C@@H]34)N(C(=O)OC(C)(C)C)C2)C(COC(C)=O)C1COC(C)=O (stereo not given in full),-20.1% (inactive),–
CC(C)[C@H](CO)Nc1nc(Nc2cc(N)cc(Cl)c2)c2ncn(C(C)C)c2n1,–,0.501 µM (active)
CCCc1cc(=O)oc2c(CN3CCOCC3)c(O)ccc12,–,14.1 µM (active)
O=C(c1ccco1)N1CCC2(CC1)CN(Cc1cc(C(F)(F)F)cc(C(F)(F)F)c1)C2,-6.44% (inactive),–
CCCCC1CC(/C(C)=N/NC(N)=O)OC1=O (stereo not given),-23% (inactive),–
COc1cc2nc(N3CCN(C(=O)c4ccco4)CC3)nc(N)c2cc1OC,–,inactive
O=S(=O)(C[C@H](O)C(Cl)(Cl)Cl)NNc1ccccc1,0.811% [at 2.29 µM] (inactive),–
COc1ccc(CNC(=O)Nc2cccs2)cc1OC,–,12.6 µM (active)
Cc1cnc(CNc2ncncc2-c2ccccc2Cl)cn1,–,15.8 µM (active)
Clc1ccccc1-c1nccc(NCc2ccccc2)n1,–,3.16 µM (active)
c1ccc2c(c1)c1ccccc1n2Cn1c2ccccc2c2ccccc21,–,0.251 µM (active)
CC(C)Cn1cnc2c(Sc3c([N+](=O)[O-])ncn3C)nc(N)nc21,8.13% [at 2.29 µM] (inactive),–
CCOC(=O)c1[nH]c2ccc(OC)cc2c1NC(=O)c1ccc2c(c1)OCO2,–,2.24 µM (active)
CN1CCN(c2ncc3ncc(=O)n(C[C@H]4CCCO4)c3n2)CC1,–,10 µM (active)
CCCC(CCC)C(=O)NNc1cc(=O)c2c(=O)n(C)c(=O)n(C)c2[nH]1,-22.7% (inactive),–
COc1ccc(Cc2nnc(NC(=O)c3cccc([N+](=O)[O-])c3C)s2)cc1,8.33% (inactive),–
C=CC[C@@H](C(=O)O)c1ccccc1,0.428% [at 11.4 µM] (inactive),–
O=C1CC(N2CCOCC2)C(=O)N1c1cccc(Cl)c1 (stereo not given),2.37% (inactive),–
CN[C@@H]1NC(=O)c2ccccc2N1Cc1ccc(F)cc1,-7.56% [at 2.29 µM] (inactive),–
COc1ccc(C(=O)NCC(c2ccc(F)cc2)N2CCOCC2)cc1S(=O)(=O)N1CCCC1 (stereo not given),–,10 µM (active)
c1ccc([C@@H]2CN3CCSC3=N2)cc1,-10.1% (inactive),–

# — PubChem BioAssay AID1851 (National Center for Advancing Translational Sciences (NCATS), 2009)
